Reference: the supplement of paper PMC3334620
In all, about 33,000 sequences were measured (“E-score (-0.5 to 0.5)”: median about -0.013, highest 2% from about 0.3 on). The sample as a whole holds a higher share of the highest values than the screen did.

target: T1, Msn1 (UniProt P22148); assay: PBM E-score (8-mer binding enrichment) (E-score (-0.5 to 0.5)); higher = stronger / more preferred TF binding; conditions: protein concentration: 200 nM; construct: GST-full length
T1 sequence: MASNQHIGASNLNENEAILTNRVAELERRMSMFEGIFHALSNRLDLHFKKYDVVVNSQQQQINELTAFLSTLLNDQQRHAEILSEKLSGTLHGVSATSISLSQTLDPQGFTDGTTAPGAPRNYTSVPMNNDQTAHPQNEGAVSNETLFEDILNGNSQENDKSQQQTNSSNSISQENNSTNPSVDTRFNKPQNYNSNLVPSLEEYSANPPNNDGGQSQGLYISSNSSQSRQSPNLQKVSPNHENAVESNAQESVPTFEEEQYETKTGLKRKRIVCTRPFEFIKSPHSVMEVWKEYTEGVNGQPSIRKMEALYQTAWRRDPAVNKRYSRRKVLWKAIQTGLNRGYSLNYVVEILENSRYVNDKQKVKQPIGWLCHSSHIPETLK
Protocol: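 Universal 'all 10-mer' protein binding microarrays (Agilent AMADID 015681) probed with GST-tagged S. cerevisiae TFs (full-length or DBD) made by in vitro transcription/translation (PURExpress), about 100-200 nM. Bound TF was detected with fluorescent anti-GST. Each ungapped 8-mer (which stands for itself and its reverse complement) is scored by the PBM enrichment score (E-score), a modified Wilcoxon-Mann-Whitney statistic from -0.5 to +0.5, computed with the Universal PBM Analysis Suite. Scale: above 0.35 generally sequence-specific binding.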

Sequence | PBM E-score
CTAGTAGC | -0.165
CTTTTGTA | 0.3
CAGTTGTC | 0.32
ACATGTTA | 0.199
GCCGTCGC | -0.0331
AATCGAGT | -0.0102
AGGACAAT | 0.483
ACTGTTAC | -0.0545
ACTGCTGG | -0.169
CGCGGACG | 0.181
TACACAAA | 0.205
AGACAGAA | 0.00949
GCCTGACC | -0.234
GTCGTCTA | -0.00305
ATGTCGTA | 0.395
AATGTCAA | 0.3
CACCGGTA | 0.0943
ATAAGGAC | 0.369
AGGTCCGG | 0.041
CAAGTCCC | 0.148
CCAAGAAG | -0.0807
ACTGGACC | -0.137
GGGACAAC | 0.375
ACGGTTAA | -0.117
GTGTCGCA | 0.0382

Sequence | PBM E-score
AATGACAG | 0.151
AACATTAA | 0.158
AGGACTAC | -0.122
AGCGGACA | 0.359
CTTCAGGC | -0.0893
GTCGCGAA | 0.141
ACATTTAA | 0.324
AATGGGAC | 0.0849
AGGTACAG | 0.00868
GTTGTCGA | 0.00891
CATTGTGC | 0.0753
CATTGCAC | 0.0641
GCACAATA | -0.126
AAGCGCTC | -0.0777
CCTTGTCG | 0.0372
GCTGCGCC | -0.192
TAGGAACA | 0.0697
AACATGGA | 0.159
CAATTGTG | -0.00904
ACGTCTGG | 0.154
GCCCTGCC | -0.296
GCGCTATA | -0.036
ACGACACT | 0.123
ACACAAGC | 0.0155
CAAAAAGA | 0.0247

Sequence | PBM E-score
AATTGTCG | 0.362
AACCTCGT | -0.0168
GGTGCGGA | -0.047
TAGGGAGA | -0.215
CCCGGACC | -0.11
ATCACGAC | 0.117
GTGCAACA | -0.164
ATGAGACA | 0.358
ATCGCCTC | -0.0571
GTAGGACA | 0.479
ATCGCGTA | -0.176
AATTTTGT | 0.34
CACATTAC | 0.0152
ATTGTCTA | 0.391
TTGGACAA | 0.47
CCTGCTAC | 0.017
AAAAAAGC | -0.0879
TAATGGAA | 0.151
CATATTCC | 0.0363
CGATAACC | 0.0193
AAAAGTAA | 0.25
CTAGGATA | -0.13
ACGACAGG | 0.0905
GGGGGACA | 0.287
ACTATGTC | 0.292

Sequence | PBM E-score
CCTTAATC | -0.105
AGAGGAGG | -0.382
ACGTGAAA | 0.119
CGGCCGAC | 0.194
CTAATGAC | -0.12
CCGACATA | 0.215
TCCGAGAA | 0.346
GCAAGGAC | 0.395
CTCTGATA | 0.112
AAGCAAAG | -0.064
CTCTTACC | 0.0706
AAGTCTTG | 0.0419
ATTTGGAC | 0.366
AGTGTCGG | 0.202
GGCGAGGA | -0.0575
GACCACCA | -0.246
ACCATGTC | 0.218
GTCCAAAC | 0.175
ACGATAGT | 0.0402
ACTTGTCG | 0.297
ACATACCG | 0.114
TCACTAGA | 0.0764
GACAAGCA | 0.278
TCGTACAA | 0.294
CCAGCATC | -0.148

Sequence | PBM E-score
CGCTAACC | -0.084
ACAAGGAC | 0.358
GGTGGACA | 0.325
AGAACAAA | 0.303
ACATTCGT | 0.0578
CTGTCTCA | 0.087
AGGGGACT | -0.151
CAGTCACG | -0.198
CCCTATAC | -0.129
AAACATAT | 0.258
GCGGACAA | 0.44
TGTCCCAA | 0.463
CAGTCCTA | 0.0807
CGTACGGC | -0.134
AGTCTGAA | 0.029
ATCTATCC | -0.0249
ATAAAATG | 0.341
AATATTGT | 0.35
CTCCTACA | -0.187
CGGACATC | 0.387
TCGACGAA | 0.118
ATGTCACA | 0.363
CTGGCGTA | -0.252
ACAATTGA | 0.257
ATCTTGAG | 0.0323

Sequence | PBM E-score
AGAAGAGC | -0.0669
ACAAACAG | 0.276
CTAGTACC | -0.0261
ACTGAGCT | -0.0939
GACAAAAC | 0.451
AGATGTCC | 0.477
CGTAGCTA | -0.123
AGACTTTA | 0.0848
GGACAATA | 0.464
AGACATCC | 0.328
CAGAATGC | -0.094
TACATAAA | 0.15
CCAAATTA | 0.193
ACATACAT | 0.309
AGGACACC | 0.255
GAAATGTC | 0.487
TAGGACAA | 0.491
CGACACGA | 0.274
AGCTCACC | -0.141
GCAGGACC | -0.0863
GTGTCTTA | 0.04
CGAGTTGA | 0.0114
CCGCTAAG | 0.0391
CTGTGAAA | 0.2
ATCTTGCA | 0.0688

Sequence | PBM E-score
AATACATG | 0.0057
CTGCTCAA | 0.0116
ATAGTGGA | 0.0789
AGGATGTA | -0.0489
TGGCCAAA | 0.0563
CGGGGGCA | -0.318
CGGCCCAG | -0.186
GCGCGCGA | 0.0948
CGGTGTCA | 0.0418
GAACAATA | 0.144
CCTTGCGA | 0.028
ACGTCCCG | 0.0295
CAGGTAAC | -0.0911
CGGACCGA | 0.165
AACATTCA | -0.0503
CCGCTCTA | 0.0134
AGCGAAAG | 0.00846
CCGGGACA | 0.457
GAAATACC | -0.0126
AATGTCGA | 0.299
ATAGACCA | -0.0849
GCATTTTA | 0.109
AATTGTGC | 0.0159
AGTTCTCC | -0.205
ACGAATCG | 0.0506

Sequence | PBM E-score
GGACTTCA | 0.0504
CGACAAAA | 0.423
ACTAGGAG | -0.201
GAAATGCC | 0.00283
ATGTCACC | 0.303
AGTACATA | 0.221
AATGTCAC | 0.381
ACGTGTCC | 0.455
TGGGGACA | 0.433
CACAAGTC | 0.0697
ACTAGACG | 0.112
ACAAACTG | 0.158
AGGTCACC | -0.0357
CCCGAGAA | 0.0155
AGATGTGA | -0.0694
CCAAAAAC | 0.0933
AGTCTAAA | 0.0711
AAGGACGC | 0.167
CGACAGAA | 0.167
CTTTATGA | 0.0103
CGATATCG | 0.0659
ACGGACTC | 0.00234
AGGTAACA | 0.113
AGCCCCGC | -0.0507
AGCGGCAG | -0.149

Sequence | PBM E-score
TGGGACAA | 0.471
AACTTGGC | -0.0461
CATTGTCC | 0.456
AAATTTGT | 0.363
AAATGTGG | 0.147
GACGGACC | -0.0404
GCCGGACA | 0.357
GCGACAGA | 0.144
CAGCAGAC | 0.0732
GTGTCTCA | 0.286
ACTTGTGA | -0.103
GTCCTTAA | 0.433
CCATTAAC | 0.139
CACAAGCC | -0.139
GAAGTCCA | 0.212
GGACTCAC | -0.116
CAGGACAG | 0.259
CTCTGAGA | -0.0856
AGGGACGG | -0.35
